Experimental data as given in patent US20150152398, “Endoribonuclease and Methods of Use Thereof” (The Regents of the University of California, published 2015).

Target: T1, TtCas6A R129A (Thermus thermophilus HB8, R129A)
T1 chain: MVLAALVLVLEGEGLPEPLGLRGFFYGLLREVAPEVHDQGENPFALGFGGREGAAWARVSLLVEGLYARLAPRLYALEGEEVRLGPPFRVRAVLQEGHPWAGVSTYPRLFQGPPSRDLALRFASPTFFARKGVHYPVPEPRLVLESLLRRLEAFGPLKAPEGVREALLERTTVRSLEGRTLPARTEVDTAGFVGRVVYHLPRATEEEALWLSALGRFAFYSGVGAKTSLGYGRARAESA
Assay: EMSA; Kd in FIG. 24D only
Details: chain copies: 2 inferred; label: 5'-32P (EMSA); hairpin; ssRNA
From the text: FIG. 22 illustrates that TtCas6A and TtCas6B both cleave repeats R1 and R3 and retain their cleaved products. (A) Sequences and predicted secondary structures of T. thermophilus CRISPR repeats. Sites of cleavage are indicated with blue arrows. TtCas6e (TTHB192) cleaves repeat R2, while TtCas6A (TTHA0078) and TtCas6B (TTHB231) both cleave repeats R1 and R3. (B) Cleavage product binding affinities of TtCas6A and TtCas6B enzymes. Maltose binding protein (MBP)-fused TtCas6A or TtCas6B were bound to in 5′-radiolabelled, vitro transcribed R1 and R3 RNAs. Bound and unbound fractions were resolved by electrophoresis on a native polyacrylamide gel and visualized by phosphorimaging. The data for these and all subsequent binding assays were fit with standard binding isotherms (solid line). Error bars on each data point denote standard error of the mean (SEM) from three independent experiments. (C) Experiments to confirm single turnover. RNA cleavage assays were carried out at indicated protein:RNA ratios. RNA cleavage was monitored using denaturing polyacrylamide gel electrophoresis. The data from these and all subsequent endoribonuclease activity assays were fit with single exponential curves to yield first-order rate constants. (Top to bottom: FIG. 22A, SEQ ID NOs: 1, 2, 55).
To test the importance of the stem sequence for substrate RNA recognition by TtCas6A, a series of EMSAs was performed using R1 repeat-derived RNAs that carried single base pair substitutions (C-G→A-U). All mutant RNAs contained the complete 5′ segment and additional two nucleotides downstream of the cleavage site. Compared to the wild-type RNA, substitution of any of the four C-G base pairs in the stem led to about five-fold decrease in affinity (FIG. 24C). This is consistent with the observation that the lower three C-G base pairs are specifically read out by Arg129. The binding defect observed upon mutation of the closing (uppermost) base pair could be due to loss of stability of the stem-loop structure, which is determined by the closing base-pair (Serra et al, 1993). To further investigate the protein determinants of RNA binding, we tested the TtCas6A mutants H37A and R129A and performed binding assays using substrates R1 and R3 (FIG. 24D).

Question: With GUUGCAAGGGAUUGAGCCCCGUAAGGGGAUUGCGAC as the sequence, how does the binding signal read?
Answer: ~260 fold lower affinity than WT

Question: For GUUGCAAACCUCGUUAGCCUCGUAGAGGAUUGAAAC, which binding signal is on record?
Answer: ~290 fold lower affinity than WT
